# Results taken from PubChem BioAssay (NCATS).
# Unmarked numbers belong to inactive results. Inconclusive results are not listed. Where a call stands in place of a potency, no number is given. Activity calls are given as the source filed them. Unless noted, calls follow the shape of the dose curve; as a rule, active = well fitted curve in the direction sought with a large enough effect; inconclusive = small, poorly fitted or top-dose-only effect, or another doubt; inactive = no such curve, though single readings can be large; an effect the other way counts as inactive or inconclusive.
# Columns and labels:
# [1] = biological target: Mitogen-activated protein kinase 10 (Mus musculus) (UniProt Q61831); experiment: JNK3 AlphaScreen Assay (AID 530; active = well fitted curve in either direction with a large enough effect, not every such curve was filed as active;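 also: kinase came from lysate of stimulated human HepG2 cells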; also: potency is read from the fitted curve at half-maximal effect)
# Method in brief: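 Pre-activated (IL-1β/TNFα) JNK3 in HepG2 lysates phosphorylates biotin-GST-cJun(1-79), 10 uM ATP; anti-phospho-cJun(Ser73) AlphaScreen read at room temperature, pH 7.6 Tris buffer. Compounds pre-incubated 15 min as titrations.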
# [2] = Cell Viability - NIH 3T3 (AID 541); conditions: NIH 3T3 cell viability, qHTS; activity change, negative = cytotoxicity: at 92.2 µM (top of the series); also: nearly all actives have a fitted effect of over 25% in size; also: potency is read from the fitted curve at half-maximal effect
# Method in brief: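 Mouse NIH 3T3 fibroblasts, 1000 cells/well, rested 5 hr at 37 °C, then exposed to compound for 40 hr at 37 °C in complete medium. Viability read as intracellular ATP by CellTiter-Glo luminescence; AC50 from Hill-equation fits of concentration-response data.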
# [3] = Cell Viability - HUV-EC-C (AID 542); also: nearly all actives have a fitted effect of over 35% in size; also: potency is read from the fitted curve at half-maximal effect
# Method in brief: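 HUV-EC-C human vascular endothelial cells, 1000/well, exposed to compound for 40 hr at 37 °C in complete medium. Intracellular ATP was read by CellTiter-Glo luminescence. AC50 came from Hill-equation fits of concentration-response data.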
# [4] = Cell Viability - H-4-II-E (AID 543); also: nearly all actives have a fitted effect of over 35% in size; also: potency is read from the fitted curve at half-maximal effect
# Method in brief: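 Rat hepatoma H-4-II-E cells, 1500 per well, treated 40 h at 37 °C in complete medium. Cellular ATP read by CellTiter-Glo luminescence; AC50 from Hill fits of concentration-response.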
# [5] = Cell Viability - SH-SY5Y (AID 544); conditions: SH-SY5Y neuroblastoma cell viability; viability change, negative = cytotoxic: at 92.2 µM (top of the series); also: nearly all actives have a fitted effect of over 55% in size; also: potency is read from the fitted curve at half-maximal effect
# Method in brief: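 SH-SY5Y human neuroblastoma cells (1500/well) incubated 5 h, then compound-treated 40 h at 37 °C in complete medium. Viability read as intracellular ATP by CellTiter-Glo luminescence after 20 min; AC50 from Hill-equation fits of qHTS concentration-response.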
# [6] = Cell Viability - Mesenchymal (AID 546);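 also: cells exposed to compound for 40 hours before reading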; also: potency is read from the fitted curve at half-maximal effect
# Method in brief: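 Human kidney mesenchymal cells from normal renal glomeruli, 1000 cells/well, rested 5 hr at 37 °C, then treated 40 hr at 37 °C in complete medium. Cellular ATP read by CellTiter-Glo luminescence; AC50 from Hill-equation fits.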
# [7] = biological target: 3',5'-cyclic-AMP phosphodiesterase 4B (Homo sapiens) (UniProt Q07343); experiment: qHTS Assay for Inhibitors of PDE-IV (AID 607; active = well fitted activation curve with a large enough effect in the main read-out, with a control signal flat, not every such curve was filed as active)
# Method in brief: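 ACTOne HEK293 cells carry a modified cAMP-gated CNG channel and express endogenous PDE4; plated 1000 cells/well, compounds up to 22.9 uM final. Membrane-potential dye fluorescence (ex 535/em 590) was read; parental cells received 10 uM forskolin + 100 uM RO 20-1724.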
# [8] = Cellular Toxicity (caspase-3) HepG2 (AID 654); also: potency is read from the fitted curve at half-maximal effect
# Method in brief: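 HepG2 cells (1500/well) were treated 16 h at 37 °C in complete medium, then caspase 3/7 activity was read by Caspase-Glo luminescence. Data were normalized to DMSO and 100 uM tamoxifen; AC50 came from Hill-equation fits of qHTS concentration-response.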
# [9] = Cellular Toxicity (caspase-3) Jurkat (AID 655);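 also: cells exposed to compound for 16 h at 37 °C before reading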
# Method in brief: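 Jurkat cells (5000/well) in complete medium were treated with compounds for 16 hr at 37 °C, then Caspase-Glo 3/7 luminescence was read after 20 min at room temperature. Data normalized to DMSO (basal) and 100 uM tamoxifen (100%); AC50 from Hill fit.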
# [10] = Cellular Toxicity (caspase-3) HUV-EC-C (AID 656)
# Method in brief: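 HUV-EC-C endothelial cells, 1000/well, were pre-incubated 5 hr at 37°C, then exposed to compounds for 16 hr at 37°C. Caspase-Glo 3/7 luminescence was read after 20 min at room temperature. AC50 came from Hill fits, normalized to DMSO and 100 uM tamoxifen.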
# Chain of 3',5'-cyclic-AMP phosphodiesterase 4B (Homo sapiens) (Q07343 whole entry, looked up): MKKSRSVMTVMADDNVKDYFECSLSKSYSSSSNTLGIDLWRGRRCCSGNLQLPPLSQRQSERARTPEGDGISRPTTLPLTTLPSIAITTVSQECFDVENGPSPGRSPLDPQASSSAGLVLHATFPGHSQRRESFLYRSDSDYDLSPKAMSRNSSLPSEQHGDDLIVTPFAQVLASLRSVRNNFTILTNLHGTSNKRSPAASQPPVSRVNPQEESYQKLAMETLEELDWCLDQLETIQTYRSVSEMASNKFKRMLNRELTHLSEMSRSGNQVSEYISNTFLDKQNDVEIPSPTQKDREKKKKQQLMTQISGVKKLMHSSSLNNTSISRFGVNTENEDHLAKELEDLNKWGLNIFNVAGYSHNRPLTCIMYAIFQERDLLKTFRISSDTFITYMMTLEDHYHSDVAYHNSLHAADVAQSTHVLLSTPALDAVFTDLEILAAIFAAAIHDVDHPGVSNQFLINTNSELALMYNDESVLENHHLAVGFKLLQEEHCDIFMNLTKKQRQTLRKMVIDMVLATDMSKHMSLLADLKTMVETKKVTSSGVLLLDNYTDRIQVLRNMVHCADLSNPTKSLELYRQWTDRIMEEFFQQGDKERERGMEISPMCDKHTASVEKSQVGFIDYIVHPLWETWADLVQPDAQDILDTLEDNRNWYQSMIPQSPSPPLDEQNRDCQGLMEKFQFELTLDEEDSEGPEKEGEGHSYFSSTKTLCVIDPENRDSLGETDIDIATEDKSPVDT
Compound,Potency [1],"activity change, negative = cytotoxicity [2]",Potency [3],Potency [4],Potency [5],Potency [6],outcome [7],Potency [8],outcome [9],outcome [10],Potency [2]
O=C(O)c1cn(C2CC2)c2cc(N3CCNCC3)c(F)cc2c1=O,inactive,–,–,–,–,–,–,–,–,–,–
Clc1ccccc1CN1CCc2sccc2C1,inactive,–,–,–,–,–,–,–,–,–,–
Cc1cc(NS(=O)(=O)c2ccc(N)cc2)no1,inactive,-14.5%,inactive,inactive,inactive,inactive,inactive,inactive,inactive,inactive,–
NNC(=O)c1ccncc1,inactive,-5.93%,inactive,inactive,inactive,inactive,inactive,inactive,inactive,inactive,–
C[C@]12C=CC(=O)C=C1CC[C@@H]1[C@@H]2C(=O)C[C@@]2(C)[C@H]1CC[C@]2(O)C(=O)CO,inactive,-17%,inactive,inactive,inactive,inactive,–,inactive,inactive,inactive,–
Cc1ncc([N+](=O)[O-])n1CCO,inactive,-7.75%,inactive,inactive,inactive,inactive,inactive,inactive,inactive,inactive,–
Cc1nnc(NS(=O)(=O)c2ccc(N)cc2)s1,inactive,-22.7%,inactive,inactive,inactive,inactive,inactive,inactive,inactive,inactive,–
COc1ccc2cc3[n+](cc2c1OC)CCc1cc2c(cc1-3)OCO2,inactive,–,inactive,inactive,inactive,inactive,inactive,inactive,inactive,inactive,1000 nM (active)
CN(C)c1ccc(C(=C2C=CC(=[N+](C)C)C=C2)c2ccc(N(C)C)cc2)cc1,2000 nM (active),–,3980 nM (active),2000 nM (active),1580 nM (active),2510 nM (active),–,31600 nM (active),–,–,1000 nM (active)
